Screening results deposited in PubChem BioAssay by Sanford-Burnham Center for Chemical Genomics.
In the library only some 4% were active in any assay of this set; here they are far more common.
TIM10 inh: growth inhibitors of TIM10 yeast strain; S. cerevisiae TIM10 strain growth, BacTiter-Glo luminescence, 24 h; AID 463195; inhibition, % at 10 µM; hit rate 1.4% among 330,000;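 active = inhibition of 40% or more at the single tested concentration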;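 note: wild-type TIM10 isogenic control strain grown at permissive 25 °C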
tim23-1 inh: growth inhibitors of tim23-1 mutant yeast. S. cerevisiae tim23-1 growth, BacTiter-Glo luminescence, 24 h. inhibition, % at 20 µM. hit rate 1.3% among 330,000;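 active = growth inhibition of the mutant yeast at or above 50%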;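 note: temperature-sensitive mutant grown at 25 °C; plate controls were DMSO-treated mutant yeast for no effect and medium wells lacking yeast for full effect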
NALP1 inh: blocks the NALP1 inflammasome reconstituted in yeast. AID 2071. hit rate 0.61% among 280,000. S. cerevisiae NALP1/ASC/caspase-1 growth, X-gal OD620, 72 h. inhibition, % at 10 µM; in the data active = inhibition mostly above about 24%, no sharp cut-off; inactive = mostly below about 32%
tim10-1 inh: tim10-1 yeast growth inhibition | S. cerevisiae tim10-1 ts strain growth, BacTiter-Glo, 24 h | inhibition, % at 20 µM | hit rate 2.2% among 330,000;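 active = inhibition of at least 40%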;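 note: mutant grown at 25 °C; 0% = DMSO wells with yeast and 100% = wells holding no yeast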
NALP3 yeast inh: NALP3 inhibition in yeast | Yeast reconstituted NLRP3/ASC/caspase-1, beta-gal luminescence, 24 h | inhibition, % at 10 µM | hit rate 0.39% among 330,000;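 active = inhibition of 50% or more; inactive = inhibition below 50%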;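 note: plate controls were induced DMSO wells for no effect and uninduced yeast grown without galactose for full effect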
tim23-1 confirm: tim23-1 yeast growth inhibition, confirmed; shares compounds with tim23-1 inh; S. cerevisiae tim23-1 growth, BacTiter-Glo luminescence, 24 h; inhibition, % at 20 µM; hit rate 83% among 4,400; AID 463218;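 active = inhibition above about 39% in either of two replicate wells at 20 µM, limit read from the data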;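 note: temperature-sensitive tim23-1 mutant grown at 25 °C; 0% = DMSO wells with yeast and 100% = medium wells without yeast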
An asterisk follows results filed as active; · = not tested or not shown.

SMILES	TIM10 inh	tim23-1 inh	NALP1 inh	tim10-1 inh	NALP3 yeast inh	tim23-1 confirm
CC(=O)N1CCOc2ccc(S(=O)(=O)N3CCCCC3)cc21	1	2	-1	3	8	·
COc1cc(/C=C2\C(=O)ON=C2c2ccc(Cl)cc2)ccc1O	12	39	·	25	-3	·
COc1cc(/C=C(\C#N)c2nc3ccccc3[nH]2)ccc1Oc1ccc([N+](=O)[O-])cn1	29	58*	14	11	29	36
CCCC(CCC)c1nnc(NC(=O)c2ccco2)s1	32	62*	15	39	14	64*
Cc1ccc2c(c1)/C(=C/c1ccccc1C)C(=O)N2	30	53*	23	37	-9	42*
Cc1cc(C(=O)N2CCCC(C(=O)c3ccc4ccccc4c3)C2)nn1C (centres undefined)	6	2	-4	8	4	·
Cn1cc(C(=O)c2ccc(Cl)cc2)cc1-c1nc2ccccc2n1C	3	64*	0	23	19	48*
N#C/C(=C\c1ccccc1)C(=O)Nc1ccccn1	30	53*	23	14	11	25
O=C(c1cc2ccccc2oc1=O)N(Cc1ccco1)C1CCS(=O)(=O)C1 (centres undefined)	4	94*	-18	6	23	13
COc1ccc(CCNC(=O)c2nn(C)c3c2CS(=O)(=O)c2ccccc2-3)cc1OC	0	-8	9	-1	8	·
O=C(COC(=O)c1nc(Cl)c(Cl)c(Cl)c1Cl)NCc1ccccc1	31	59*	·	36	-15	58*
CCCCC(=O)NC(c1ccccc1Cl)c1ccc2cccnc2c1O (centres undefined)	-47	53*	-38	-2	18	49*
O=C(CN1CCCC1)Nc1ccc(Br)cc1[N+](=O)[O-]	0	-1	-8	-3	10	·
NC(=O)c1ccsc1NC(=O)CCS(=O)(=O)c1ccc(Cl)cc1	6	13	·	5	12	·
COc1ccc(OC)c(C(=O)c2coc3cc(Br)c(O)c(Br)c23)c1	12	58*	·	37	14	46*
COC(=O)c1c(NC(NC(=O)C(C)(C)C)C(Cl)(Cl)Cl)sc2c1CCC2 (centres undefined)	31	26	-2	36	8	·
Oc1ccc(N=Nc2n[nH]c(-c3ccc(Br)cc3)n2)cc1	·	·	11	·	·	·
COc1ccc(/C=C(\C#N)C(=O)NC(C)c2ccccc2)cc1O (centres undefined)	19	56*	30	29	20	44*
CCOc1ccc(CCNC(=O)C2CCN(c3nnc(-n4cccc4)s3)CC2)cc1OCC	3	25	0	28	9	·
COc1ccc(Cn2c(C)nc([N+](=O)[O-])c2SCC(=O)O)cc1[N+](=O)[O-]	-10	55*	15	3	23	4
Cc1cc(N2CCC(C)CC2)n2nc(C)c(-c3ccccc3)c2n1	38	10	21	26	-3	·
COc1ccccc1N1CCN(C(=O)c2sc3nc(-c4ccccc4)cn3c2C)CC1	33	44	39	38	25	·
O=C(Nc1ccc(Nc2ccccc2)cc1)c1ccccc1	6	56*	·	-38	47	60*
Cn1nc(C(F)(F)F)c(-c2ccc(Br)cc2)c1NC(=O)c1cccnc1	12	9	·	23	21	·
O=C1/C(=C\c2ccc(Br)o2)Cc2ccccc21	20	27	30	14	-8	·
SMILES	TIM10 inh	tim23-1 inh	NALP1 inh	tim10-1 inh	NALP3 yeast inh	tim23-1 confirm
Cc1nnc(SCC(=O)N2CCCCC2)n1CC1CCCO1 (centres undefined)	-9	69*	1	3	4	14
COc1cccc(-n2cnnn2)c1	-1	8	·	23	-4	·
S=C(Nc1ccc(Oc2ccccc2)cc1)NC1CCCCCC1	·	·	25	·	·	·
CCOC(=O)c1nnc(-c2ccccc2)nc1Oc1ccccc1Cl	39	53*	32	34	31	56*
CSc1ccccc1C(=O)Nc1cc2c(cc1C(=O)O)OCCCO2	-16	14	-3	0	18	·
CC(C)(C)c1csc(N/N=C/c2ccc(O)cc2)n1	24	57*	3	30	33	39
CC(C)Oc1cccc(C(=O)NC(=S)Nc2ccccc2)c1	26	51*	27	17	4	36
CC1=C(C(=O)OC(C)C)C(c2ccc(Cl)cc2)n2c(s/c(=C\c3ccc(OCC(=O)O)cc3)c2=O)=N1 (centres undefined)	·	·	3	·	·	·
